A selection: hits, their analogues and other compounds. The true share with any hit is near 10%.
GLS inh = qHTS for Inhibitors of Glutaminase (GLS); GLS enzymatic activity, qHTS titration; Glutaminase kidney isoform, mitochondrial (Homo sapiens), O94925; AID 624170, 2012; Potency, µM (titrated, usually from 45.5 µM), for the others: at the top dose activity change, negative = inhibition, actives largely listed as inhibitors; hit rate 0.21% among 410,000; also: % is scaled to controls: 0 for no effect and ±100 for the full control effect
Target sequence (O94925 whole entry, looked up, canonical isoform): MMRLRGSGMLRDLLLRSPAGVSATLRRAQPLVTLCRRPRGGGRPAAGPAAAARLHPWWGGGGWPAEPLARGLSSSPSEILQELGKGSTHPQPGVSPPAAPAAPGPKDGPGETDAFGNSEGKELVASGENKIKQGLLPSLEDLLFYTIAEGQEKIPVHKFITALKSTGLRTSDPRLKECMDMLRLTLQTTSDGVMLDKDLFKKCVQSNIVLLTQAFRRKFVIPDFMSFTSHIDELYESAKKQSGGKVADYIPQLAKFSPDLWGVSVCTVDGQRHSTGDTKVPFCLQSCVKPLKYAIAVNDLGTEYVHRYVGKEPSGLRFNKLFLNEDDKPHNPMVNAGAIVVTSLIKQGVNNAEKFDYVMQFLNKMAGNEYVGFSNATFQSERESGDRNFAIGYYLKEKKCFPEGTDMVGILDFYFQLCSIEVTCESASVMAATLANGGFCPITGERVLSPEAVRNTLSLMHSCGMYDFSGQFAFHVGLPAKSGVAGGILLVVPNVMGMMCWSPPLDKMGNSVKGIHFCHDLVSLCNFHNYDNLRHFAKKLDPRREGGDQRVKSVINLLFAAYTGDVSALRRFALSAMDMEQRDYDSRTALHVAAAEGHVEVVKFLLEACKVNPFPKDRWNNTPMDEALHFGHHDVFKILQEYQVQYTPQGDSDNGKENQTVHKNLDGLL
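Human kidney-isoform GLS in 45 mM KH2PO4 pH 8.2, 0.02% Tween-20, with compound, started with 1mM L-Glutamine (added stock). Glutamate oxidase/HRP/Amplex red coupled fluorescence read at start and after 30 min at RT.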
G9a inh = qHTS Assay for Inhibitors of Histone Lysine Methyltransferase G9a. Histone-lysine N-methyltransferase EHMT2 (Homo sapiens), Q96KQ7. G9a H3K9 monomethylation, AlphaScreen, 2 h. Potency, µM (doses to about 102 µM), without a hit: at the highest dose activity, negative = inhibition, actives largely listed as inhibitors. hit rate 8.8% among 350,000. AID 504332, 2011; also: % is scaled to controls: 0 for no effect and ±100 for the full control effect; nearly all actives have a fitted effect of over 75% in size
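Signal arises when biotinylated H3K9 peptide, once monomethylated, bridges streptavidin donor and antibody-captured acceptor beads. Enzyme at 20 nM was preincubated 15 min with test compounds; peptide 500 nM and SAM 20 uM then reacted for 2 h.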
BAZ2B block = qHTS Assay for Inhibitors of BAZ2B; Bromodomain adjacent to zinc finger domain protein 2B (Homo sapiens), Q9UIF8; Potency, µM (top dose mostly 114 µM), without a hit: at the highest dose activity change, negative = inhibition, actives largely listed as inhibitors; AID 504333, 2011; AlphaScreen BAZ2B-H3K14Ac peptide displacement; hit rate 4.4% among 360,000; also: % is scaled to controls: 0 for no effect and ±100 for the full control effect; nearly all actives have a fitted effect of over 60% in size
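Multi-concentration screen (max 110 uM) measuring displacement of acetylated histone H3 peptide from BAZ2B by AlphaScreen, using 50 nM protein, 50 nM peptide and 10 ug/mL streptavidin donor plus Ni-chelate acceptor beads.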
JMJD2A Tudor = qHTS Assay for Inhibitors of JMJD2A-Tudor Domain; Potency, µM (highest dose often 114 µM), for the others: top-dose activity change, negative = inhibition, hits mostly inhibitors; hit rate 4.4% among 390,000; AlphaScreen JMJD2A-Tudor / H3K4me3 peptide binding; AID 504339, 2011; Lysine-specific demethylase 4A (Homo sapiens), O75164; also: % is scaled to controls: 0 for no effect and ±100 for the full control effect; nearly all actives have a fitted effect of over 50% in size
HP1b chromo inh = HTS for Inhibitors of HP1-beta Chromodomain Interactions with Methylated Histone Tails | Chromobox protein homolog 1 (Homo sapiens), P83916 | AlphaScreen HP1-beta / biotin-H3K9me3 peptide binding | Potency, µM (series often up to 114 µM), for the others: top-dose activity change, negative = inhibition, hits mostly inhibitors | hit rate 0.56% among 390,000 | AID 540317, 2011; also: nearly all actives have a fitted effect of over 70% in size
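AlphaScreen: HP1-beta (50 nM) preformed 30 min with biotin-H3(1-18)K9me3 peptide (50 nM) in PBS pH 7.4, 0.01% Tween-20. Compound added for 30 min at RT, then streptavidin donor/nickel chelate acceptor beads (10 ug/mL) for 30 min.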
* marks the source's active call; other numbers are inactive results; u = inconclusive; x = not tested or not shown; [ ] = another dose, or the depositor's remark. Calls follow the shape of the dose curve; as a rule, active = well fitted curve in the direction sought with a large enough effect; inconclusive = small, poorly fitted or top-dose-only effect, or another doubt; inactive = no such curve, though single readings can be large; an effect the other way counts as inactive or inconclusive. Potency is read from the fitted curve at half-maximal effect.

SMILES	GLS inh	G9a inh	BAZ2B block	JMJD2A Tudor	HP1b chromo inh
CC(C)(C)c1cc(=O)n2[nH]c(N)nc2n1	1%	x	56µM*	u	28%
Cc1[nH]c(=S)[nH]c(=O)c1Cc1ccccc1	u	50µM*	2%	-23%	36%
COc1ccc(NC(=O)N2CCN(c3nc(-c4cccc(OC)c4)cs3)CC2)cc1	17%	13µM*	u	-29%	-2%
N#Cc1nc(Nc2cccc(-c3ccccc3)c2)nc(NC2CCCC2)n1	x	x	x	-13%	x
CCOc1ccc(N2C(=O)CC(N3CCC(O)(c4ccc(Br)cc4)CC3)C2=O)cc1 (configuration not stated)	1%	45µM*	-3%	-4%	38%
Cc1oc2c(cc(NS(=O)(=O)c3ccc4c5c(cccc35)C(=O)N4)c3ccccc32)c1C(=O)OC(C)C	11%	20µM*	-24%	-31%	-6%
COc1ccc(C(=O)/C=C/c2ccc(N3CCCCC3)c([N+](=O)[O-])c2)c(OC)c1	-2%	8.9µM*	8.9µM*	10µM*	16µM*
CC(C)(C)NC(=O)CN1C(=O)/C(=C/c2ccccc2)SC1=S	2%	16%[12.7 µM]	-4%	-10%	19%
O=C(NN=Cc1ccccc1O)C(O)(c1ccccc1)c1ccccc1	7%	x	x	-1%	46%
CCOC(=O)CSc1nnc(Cc2cc(=O)[nH]c(=O)[nH]2)n1-c1ccc(Cl)cc1	1%	50µM*	-1%	u	5%
O=C(c1cccs1)N1CCc2c([nH]c3ccccc23)C1c1ccccn1 (configuration not stated)	13%	45µM*	u	u	-1%
COc1cc([N+](=O)[O-])ccc1-c1ccc(C(=O)Nc2ccc(NC(C)=O)cc2)o1	4%	8.9µM*	-8%	-9%	25%
CCc1c(C)nc(SCc2ccccn2)[nH]c1=O	-1%	13%	0%	-9%	21%
Cc1ccc(/C=C/C(=O)Nc2ccncc2)o1	0%	u	1%	u	-20%
Cc1ccc(Nc2nc(-c3sc(NC(=O)c4ccco4)nc3C)cs2)cc1	8%	u	u	u	-16%
CC(=O)Nc1ccc(S(=O)(=O)Nc2ccc([N+](=O)[O-])cc2)cc1	-12%	-43%[2.33 µM]	x	x	x
CCOc1ccc(C(=O)NC(=S)Nc2ccc(N3CCC(C)CC3)cc2)cc1[N+](=O)[O-]	26%	10µM*	u	u	-32%
O=c1cc(CO)oc(CN2CCN(c3ccccc3F)CC2)c1O	22%	u	-31%	u	20%
Cc1ccc(CSc2ccc(-c3ccco3)nn2)cc1	-1%	18µM*	-36%	-3%	36%
CCC(=O)NC1=C(NC(C)c2ccccc2)C(=O)c2ccccc2C1=O (configuration not stated)	1%	u	u	-29%	1%
CCOC(=O)CCCCC(=O)c1[nH]c(=O)[nH]c1Cn1cnc2ccccc21	22%	u	35µM*	u	-11%
Cc1ccc(CN2CCc3nc(Nc4ccc5c(c4)OCCO5)ncc3C2)cc1	4%	-24%[12.7 µM]	40µM*	45µM*	u
NC(=O)CSc1nc2ccc([N+](=O)[O-])cc2[nH]1	9%	25%[59 µM]	-10%	-17%	20%
N#C/C(=C\Nc1ccc2cn[nH]c2c1)c1nc(-c2ccccc2)cs1	-7%	71µM*	x	-11%	33%
COCCCNC(=S)NNC(=S)Nc1cccc(Cl)c1	-16%	x	-26%	3.2µM*	-12%
S=c1[nH]c(-c2ccccc2)cn1/N=C/c1ccc(Br)cc1	165%	13µM*	-12%	6%	33%
COc1ccc2c(c1)c(/C=N/Nc1ccc(C(=O)O)cc1)c(C)n2C	50%	8.9µM*	u	u	-4%[57 µM]
COc1cccc(C2=CC(=O)C[C@H](c3ccc(Cl)cc3)C2)c1	1%	7%[2.33 µM]	4%	19%	87%

Source: PubChem BioAssay
